This is a sample that favours compounds with a hit; in the whole collection about 3.5% have one here.
MITF inh – blocks human microphthalmia-associated transcription factor | actives 0.91% (n = 650,000) | O75030 | AlphaScreen MITF homodimerization, bead proximity signal | inhibition, % at 2.6 µM; in the data active = inhibition above about 50%;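 also: 0% = vehicle wells with protein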
GPR151 ag – activators of human GPR151; Q8TDV0; PathHunter beta-arrestin GPR151 cells, luminescence; activation, % at 11.2 µM; actives 1% (n = 650,000); in the data active = activation above about 4.9%;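 also: 0% = median of compound wells and 100% = cells with positive control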
Target sequence (Q8TDV0 whole entry, looked up): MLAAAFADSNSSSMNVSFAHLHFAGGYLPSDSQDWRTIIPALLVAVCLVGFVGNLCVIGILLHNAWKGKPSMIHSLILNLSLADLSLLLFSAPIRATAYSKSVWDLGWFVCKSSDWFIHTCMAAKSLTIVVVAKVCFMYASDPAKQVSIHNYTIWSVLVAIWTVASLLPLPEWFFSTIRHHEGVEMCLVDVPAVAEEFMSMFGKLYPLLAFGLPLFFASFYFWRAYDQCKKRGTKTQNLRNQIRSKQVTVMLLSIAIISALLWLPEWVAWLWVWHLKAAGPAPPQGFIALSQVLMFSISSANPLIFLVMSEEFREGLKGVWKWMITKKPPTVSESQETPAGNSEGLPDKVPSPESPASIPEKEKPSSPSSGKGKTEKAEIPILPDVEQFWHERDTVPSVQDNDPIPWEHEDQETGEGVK
TEAD-YAP block – TEAD-YAP interaction inhibition; HEK-TIYL cells, TEAD-Gal4/YAP UAS-luciferase luminescence; AID 1259422; inhibition, % at 9.12 µM; actives 1.4% (n = 640,000); in the data active = inhibition above about 32%;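 also: 0% = median of test compound wells and 100% = reference inhibitor wells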
FBW7 activator – activators of human E3 ligase FBW7; actives 0.13% (n = 650,000); normalized activity (activation), % at 26.1 µM; AlphaScreen FBW7–phospho-cyclin E peptide binding, activator screen; in the data active = normalized activity above about 1.9%;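 also: purified mutant Fbw7 with reduced substrate affinity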
Numbers without * were called inactive; x = no result shown.

SMILES | MITF inh | GPR151 ag | TEAD-YAP block | FBW7 activator
CS(=O)(=O)N1CCC(C(=O)N2CC3CC(C2)c2cccc(=O)n2C3)CC1 (stereo unspecified) | -2 | 0 | 0 | 0
O=C(CN1CCCCCC1)c1ccccc1 | -14 | 0 | 0 | 0
CCNC(=O)c1c(Cc2ccccc2C)n(Cc2ccccn2)c(C)cc1=O | 1 | 0 | -7 | 0
CCOC(=O)C1(c2ccccc2)CCN(Cc2ccc(O)c(C(=O)OC)c2)CC1 | 7 | 0 | 35* | 0
COc1cc(N2CCOCC2)ccc1/C=C1\C(=O)NC(=O)N(Cc2cccs2)C1=O | 2 | -1 | 9 | 0
CN1C(=O)[C@]23CC4=CC=C[C@H](O)[C@H]4N2C(=O)[C@@]1(CO)SS3 | -4 | -2 | 88* | 0
CN(C)c1ccc(/C=C2/C(=O)NC(=S)N(c3ccccc3F)C2=O)cc1 | 10 | 1 | 4 | 0
O=C1NC(=O)N(c2ccc(Br)cc2)C(=O)/C1=C/c1ccc(O)c(O)c1 | 90* | 1 | 1 | 0
C[C@@H]1OC=C2[C@@H](O)[C@H]3O[C@H]3C(=O)[C@]23[C@H]1[C@H]1C2=C([C@@H](O)[C@H]4O[C@H]4C2=O)[C@@H]3O[C@@H]1C | 2 | 2 | x | 0
O=C1NC(=O)C(=Cc2ccc([N+](=O)[O-])o2)C(=O)N1 | 79* | 2 | 4 | -1
O=[N+]([O-])c1c(Cl)cc(Cl)c2nonc12 | 7 | 2 | 2 | 0
COC1CC(O[C@H]2CC[C@]3(C=O)C4CC[C@]5(C)C(C6=CC(=O)OC6)CC[C@]5(O)C4CC[C@]3(O)C2)OC(C)C1O (stereo partly specified) | 12 | 0 | 101* | 0
COc1cccc(/C=C/c2nc3ccccc3c(=O)n2-c2ccc(F)cc2)c1OC | -1 | -1 | 2 | 0
CNC(=O)Oc1cc([N+](=O)[O-])cc2cccnc12 | 96* | -1 | 74* | -1
CCCN1CCC[C@@H]2Cc3nc(N)ncc3C[C@H]21 | 1 | -1 | -2 | 0
COc1ccc(OCC(=O)N2CCN(Cc3cccc(OC)c3)CC2)cc1 | 43 | 3 | 11 | 0
CC(=O)OC1CC[C@@]2(C)C(CCC3C2CC[C@]2(C)C(C4=CC(=O)OC4)C(OC(C)=O)CC32O)C1 (stereo partly specified) | -24 | 2 | 100* | 0
O=[N+]([O-])c1ccc(Cl)cc1N/N=C1/CN2CCC1CC2 | 16 | -1 | 1 | 0
CCn1nc(/C=C/c2ccccc2)nc2c(=O)n(C)c(=O)nc1-2 | 6 | -6 | 33* | -2
COc1ccc(-n2c(=O)[nH]c3ccc(Br)cc3c2=O)cc1 | 2 | 0 | 14 | 0
Fc1cnc(Nc2ccc(-n3cnc(N4CCOCC4)n3)cc2)cc1-c1cn[nH]c1 (tested in a mixture with another compound) | 11 | 0 | 36* | 0
COc1ccc(/C=C2\CCCc3c(-c4ccccc4)cc(-c4ccccc4)[n+](C)c32)cc1 | -3 | 1 | 92* | 0
CCN1CCN(Cc2cccc(Cl)c2)CC1 | 14 | 0 | 7 | 0
CC(=O)OC1CCC23C(=O)OC45CCC(C6=CC(=O)OC6)C4(C)CCC2C5CCC3(O)C1 (stereo unspecified) | -6 | 2 | 102* | 0
COc1ccc(O)c(CN2CCN(Cc3ccccc3)CC2)c1 | -1 | -1 | 4 | 0
SMILES | MITF inh | GPR151 ag | TEAD-YAP block | FBW7 activator
C[C@@H]1O[C@@H](O[C@H]2C[C@@H](O)[C@]3(CO)[C@@H]4C(CC[C@]3(O)C2)[C@@]2(O)CC[C@H](C3COC(=O)C3)[C@@]2(C)C[C@H]4O)[C@H](O)[C@H](O)[C@H]1O (stereo partly specified) | 5 | -1 | 94* | 1
CC(=O)[C@H]1CCC2C3CC[C@H]4C[C@H](O)CC[C@]4(C)C3CC[C@@]21C (stereo partly specified) | -9 | 4 | -6 | 0
N#CC1=C(N)Oc2c(c(=O)oc3ccccc23)C1c1cccc(Cl)c1Cl (stereo unspecified) | 5 | -1 | 13 | 0
Cc1cccc(C2C(C#N)=C(N)Oc3c2c(=O)oc2ccccc32)c1 (stereo unspecified) | 5 | 0 | 4 | 0
C=CCN1C(=O)/C(=C/c2ccco2)C(=O)NC1=S | 77* | -1 | 8 | -1
CC(C)n1[nH]c(=O)c2c1NC(=O)CSC2c1ccc(Cl)cc1 (stereo unspecified) | 5 | 1 | -7 | 0
COc1ccc(F)cc1C(=O)C1CCCN(Cc2ccc(O)cc2)C1 (stereo unspecified) | 4 | -1 | -5 | 0
O=C1NC(=O)C(=Cc2ccc(OCc3cccc(C(=O)O)c3)cc2)C(=O)N1 | -3 | -8 | 71* | 0
Cc1ccc(S(=O)(=O)CCC(=O)Nc2ccc(C#N)c(Cl)c2)cc1 | -12 | 1 | 9 | 0
C[N+]1(C)[C@@H]2CC[C@H]1CC(OC(=O)C(CO)c1ccccc1)C2 (stereo partly specified) | 18 | -4 | x | 0
CN1C(=O)/C(=C/c2ccc(F)cc2)C(=O)N(c2ccccc2)C1=O | 0 | -1 | -5 | 0
CC[C@@]1(O)C[C@H](O[C@H]2C[C@H](N(C)C)[C@H](O)[C@H](C)O2)c2c(cc3c(c2O)C(=O)c2c(O)cccc2C3=O)[C@H]1C(=O)OC | 17 | 0 | 51* | 0
O=C(Nc1cccc(C(F)(F)F)c1)c1cc(Cl)ccc1O | 4 | -1 | 78* | 0
O=c1cccc2n1CC1CC2CN(Cc2cccc(O)c2)C1 (stereo unspecified) | 0 | 1 | 8 | 0
O=C1NC(=O)C(=Cc2ccc(Br)o2)C(=O)N1 | 63* | 2 | -1 | 0
c1ccc2cc(-c3ccc4c(c3)COC3(CCNCC3)O4)ccc2c1 | -18 | 0 | 84* | -1
Cc1ccc(-n2c(/C=C/c3ccccc3Br)nc3ccccc3c2=O)cc1 | -8 | 0 | 51* | 0
CCc1ccc(CN2CCN(Cc3cccc(C)c3)CC2)cc1 | 39 | 0 | -8 | 0
Oc1ccc(CN2CCN(c3ccc(Cl)cc3)CC2)cc1 | 11 | 2 | -3 | 0
Cc1cc(/C=C2\C(=O)NC(=O)N(Cc3ccco3)C2=O)c(C)n1-c1ccc(O)cc1 | 58* | 2 | 11 | 0
CNC(=O)Oc1ccccc1CSc1ccccc1 | -2 | 0 | -20 | 0
Cc1ccc(-n2c(-c3ccccn3)nc3ccccc3c2=O)cc1 | -5 | 0 | -18 | 0
COc1cc(Cl)c(CNCCc2ccccc2)cc1OC | -1 | -1 | 4 | 0
O=C(c1ccc2c(c1)ncn2-c1ccc(OCc2ccccc2)cc1)N1CCC2(CC1)OCCO2 | -2 | 2 | 42* | 0
COc1cc(CN2CCN(c3ccccc3)CC2)cc(OC)c1O | 36 | -1 | 2 | 0
SMILES | MITF inh | GPR151 ag | TEAD-YAP block | FBW7 activator
COc1[nH]c2ccccc2c1C=C(C#N)C#N | 7 | 1 | 71* | 0
CCOC(=O)C1C2NC(=S)N(c3ccc(C)cc3)C1(C)Oc1c(Cl)cc(Cl)cc12 (stereo unspecified) | 6 | 0 | 63* | 0
CN1C2CCC1/C(=C\c1cccnc1)C(=O)/C2=C/c1cccnc1 | 22 | 0 | 53* | 1
COc1ccc(CN2CCN(CC(C)C)C(CCO)C2)cc1C (stereo unspecified) | 2 | 1 | -4 | 0
N#CC(C#N)=Cc1cc(C=C(C#N)C#N)c(O)o1 | 84* | 1 | 14 | -1
N/C(=N\N=C\c1cccc([N+](=O)[O-])c1)N[N+](=O)[O-] | 0 | 0 | -9 | 0
COc1ccccc1/C=C1\CCCc2c(-c3ccccc3)cc(-c3ccccc3)[n+](C)c21 | 14 | 2 | 95* | 0
COc1ccc(-n2c(/C=C/c3ccccc3F)nc3ccccc3c2=O)cc1Cl | 7 | -1 | -4 | 0
